Screening data: PubChem, several laboratories
A selection: hits, their analogues and other compounds. The true share with any hit is near 27%.
sEH inhibitor: soluble epoxide hydrolase inhibitors, primary screen, biochemical, human sEH. AID 707, 2007. inhibition, % at 2 µM. 91,000 compounds, 0.34% hits. Bifunctional epoxide hydrolase 2 (Homo sapiens), P34913. recombinant human sEH enzymatic activity assay; in the data active = inhibition above about 80%
Target sequence (P34913 whole entry, looked up): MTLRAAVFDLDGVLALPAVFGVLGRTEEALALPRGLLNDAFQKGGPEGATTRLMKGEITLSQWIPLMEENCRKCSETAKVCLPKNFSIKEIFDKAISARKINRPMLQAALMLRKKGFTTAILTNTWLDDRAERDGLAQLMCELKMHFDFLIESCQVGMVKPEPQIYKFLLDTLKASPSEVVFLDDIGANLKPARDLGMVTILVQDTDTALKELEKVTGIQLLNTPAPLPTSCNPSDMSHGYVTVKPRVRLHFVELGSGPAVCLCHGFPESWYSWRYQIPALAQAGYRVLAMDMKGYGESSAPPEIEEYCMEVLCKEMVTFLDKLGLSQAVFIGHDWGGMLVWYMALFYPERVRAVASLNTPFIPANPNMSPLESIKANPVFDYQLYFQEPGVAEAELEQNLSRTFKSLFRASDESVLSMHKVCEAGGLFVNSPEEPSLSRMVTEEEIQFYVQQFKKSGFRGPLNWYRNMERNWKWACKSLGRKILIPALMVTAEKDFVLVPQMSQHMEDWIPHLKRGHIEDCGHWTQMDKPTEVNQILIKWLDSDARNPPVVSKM
CYP2C9 inhib: blockers of cytochrome P450 2C9 activity – biochemical, luminescence, ADME assay, primary screen | AID 777, 2007 | P11712 | 96,000 compounds, 20% hits | CYP2C9 Supersomes, luciferin-H conversion | inhibition, % at 5 µM;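 active = blocking of liver enzyme CYP2C9 beyond about 50% at 5 µM, limit read from the data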
sEH activator: soluble epoxide hydrolase activators, primary screen, biochemical, human sEH. activation, % at 2 µM. Bifunctional epoxide hydrolase 2 (Homo sapiens), P34913. purified human sEH enzymatic activity, activator screen. 91,000 compounds, 0.04% hits. AID 717, 2007; in the data active = activation above about 37%
CYP2C9 activ: human CYP2C9 activators, primary screen, biochemical, luminescence; Cytochrome P450 2C9 (Homo sapiens), P11712; recombinant CYP2C9, luciferin-H conversion; stronger effect = higher value; factor 1 = untreated enzyme, 0 = blocked; activation factor at 5 µM; 96,000 compounds, 1.4% hits; AID 1024, 2008;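 active = activation factor of 2 or more for CYP2C9 at a 5 µM dose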
CYP2C19 inhib: blockers of cytochrome P450 2C19 activity – biochemical, luminescence, ADME assay, primary screen. P33261. CYP2C19 Supersomes, luciferin-H EGE luminescence, 30 min. inhibition, % at 5 µM. 96,000 compounds, 21% hits. AID 778, 2007;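 active = CYP2C19 inhibition above a set limit at 5 µM in the primary screen, cut at about 50% in these data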
CYP2C19 activ: human CYP2C19 activators, primary screen, biochemical, luminescence; activation factor at 5 µM; 96,000 tested, under 10 active; recombinant CYP2C19, luciferin-H EGE luminescence; stronger effect = higher value; 0 = fully inhibited enzyme, 1 = untreated enzyme; Cytochrome P450 2C19 (Homo sapiens), P33261;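 active = activation factor of at least 2 at 5 µM in the primary screen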
Hits are given with their value; i = inactive; nt = not tested or not shown.

SMILES | sEH inhibitor | CYP2C9 inhib | sEH activator | CYP2C9 activ | CYP2C19 inhib | CYP2C19 activ
CC(=O)c1c(C(C)=O)c(C)n(-c2ccc(C(=O)O)cc2)c1C | i | i | i | i | i | i
CCOC(=O)c1c(C)[nH]c(C)c1C(=O)CSc1nnc(-c2ccco2)n1Cc1ccccc1 | i | 98 | i | i | 99 | i
COc1ccc(-c2cc(C(=O)OCC(=O)Nc3cc(C)on3)c3ccccc3n2)cc1OC | i | i | i | i | 53.2 | i
CCCNS(=O)(=O)c1ccc(OCC(=O)OC)cc1 | i | 56 | i | i | 53 | i
CCOC(=O)N1CCc2c(sc3nc4n(c(=O)c23)N=C(C)CS4)C1 | i | i | i | i | i | i
CCN(C(=O)c1cc2cc(OC)ccc2oc1=O)c1ccccc1 | i | i | i | i | i | i
CCOC(=O)C1=C(C)NC(=O)NC1c1ccc(OC)c(CN2CCOCC2)c1 (stereo unspecified) | i | i | i | i | i | i
Cn1nnnc1SCSc1nnnn1C | i | i | i | i | i | i
O=C(NCc1ccc2c(c1)OCO2)c1cc(-c2ccccc2Cl)on1 | i | i | i | i | i | i
Cc1n[nH]c(C)c1N=Nc1cc(Cl)ccc1Cl | i | i | i | i | i | i
CCOc1ccc(CCNS(=O)(=O)c2cnc[nH]2)cc1OCC | nt | 94 | nt | i | 68 | i
COc1ccc(-c2cc(C(=O)OCC(=O)N(C)C)c3ccccc3n2)cc1 | nt | 71.6 | nt | i | 88.0 | i
CCCC/C(C)=N\NC(=O)CNS(=O)(=O)c1ccc([N+](=O)[O-])cc1 | i | i | i | i | i | i
CSc1ncccc1C(=O)OCC(=O)N(C)C1CCS(=O)(=O)C1 (stereo unspecified) | i | i | i | i | i | i
O=C(COc1ccccc1-c1ccccc1)Nc1ccc(S(=O)(=O)NCc2ccco2)cc1 | i | i | i | i | i | i
CC(C)(C)NC(=O)COc1ccc(CNCc2cccs2)cc1 | i | i | i | i | i | i
CC(=O)c1cc(Cc2csc(C(C)=O)c2)cs1 | nt | i | nt | i | 62.3 | i
CCSc1nc(C)cc(C)c1S(=O)(=O)c1ccccc1C | i | i | i | i | i | i
O=C(NNC(=O)c1ccccc1Br)c1cccc(Cl)c1 | i | i | i | 3.1 | i | i
Cc1ccc(NCCC(=O)c2ccc(Cl)cc2)cc1C | i | i | i | i | 59.3 | i
N#CC1=C(N)SC(N)=C(C#N)C1c1ccnc2ccccc12 | i | 70 | i | i | i | i
CCNc1nc(NC(C)C)nc(Oc2ccc(OCCOc3ccc(C)cc3)nn2)n1 | i | i | i | i | i | i
O=C(CN1C(=O)c2ccccc2S1(=O)=O)Nc1cccnc1 | i | nt | i | nt | nt | nt
CC(C)(C)c1nn(-c2ccccc2)c2[nH]c(=O)c(CNCc3ccc4c(c3)OCO4)cc12 | i | i | i | i | i | i
CCCCC(c1nnnn1CC1CCCO1)N1CCN(c2nc3ccccc3s2)CC1 (stereo unspecified) | nt | 76 | nt | i | 70 | i
SMILES | sEH inhibitor | CYP2C9 inhib | sEH activator | CYP2C9 activ | CYP2C19 inhib | CYP2C19 activ
O=C(COc1ccc2c3c(c(=O)oc2c1)CCC3)c1ccc2c(c1)OCO2 | i | 82 | i | i | 58 | i
N=c1c(S(=O)(=O)c2ccc(Cl)cc2)cc2c(=O)n3ccccc3nc2n1CCN1CCOCC1 | nt | 58.6 | nt | i | i | i
CCNC(=O)CCCOc1ccc(Cl)cc1Cl | i | i | i | i | 83 | i
Cc1ccccc1NC(=O)c1cc(N)ccc1N1CCCCC1 | i | 86 | i | i | 98 | i
Nn1cc(-c2ccccc2)nc1SCC(=O)N1CCN(S(=O)(=O)c2ccccc2)CC1 | i | i | i | i | i | i
N#Cc1c(NC(=O)c2ccc(-c3ccccc3[N+](=O)[O-])o2)sc2c1CCCC2 | i | 99 | i | i | i | i
CCN(CC(O)Cn1c2ccccc2c2ccccc21)S(=O)(=O)c1ccc(F)cc1 (stereo unspecified) | i | 97.4 | i | i | 99.7 | i
O=C1c2ccccc2-c2onc3c(Oc4ccccc4)cc(O)c1c23 | i | 68 | i | i | i | i
COc1cc(C(=O)NCCC(=O)NCCN2CCOCC2)cc(OC)c1OC | i | i | i | i | i | i
Fc1ccc(CNC(=S)Nc2ccc(Cl)cc2)cc1 | i | i | i | i | 84.4 | i
O=C(NCCOc1ccccc1Cl)c1cc(F)c(F)cc1Cl | i | i | i | i | i | i
CCCCCOC(=O)C1=C(C)Nc2nnnn2C1c1ccccc1Cl (stereo unspecified) | i | i | i | i | i | i
CC1(C)CC(=O)C2=C(C1)OC(N)=C(C#N)C21CCN(C(=O)OCc2ccccc2)CC1 | i | i | i | i | i | i
CCc1ccc(Nc2ncc3c(n2)CC(c2ccc(OC)cc2)CC3=O)cc1 (stereo unspecified) | i | 79.3 | i | i | i | i
Cc1cccn2c(=O)c3cc(C(=O)NCCCn4ccnc4)n(C)c3nc12 | nt | 60.5 | nt | i | i | i
COc1cc(-c2noc(-c3ccco3)n2)cc(OC)c1OC | nt | i | nt | i | i | i
O=C(COC(=O)c1ccc(S(=O)(=O)Nc2ccccc2)cc1)NCCN1C(=O)CSC1=O | i | 81.4 | i | i | 61.7 | i
CCOC(=O)c1c(-c2cccs2)csc1NC(=O)COC(=O)c1c(C)noc1C | nt | 87 | nt | i | i | i
Cn1c(=O)oc2cc(S(=O)(=O)NC(Cc3ccccc3)C(=O)N3CCCCC3)ccc21 (stereo unspecified) | i | i | i | i | i | i
O=C(NCCCN1CCOCC1)c1ccccc1-c1ccccc1 | i | i | i | i | i | i
COc1ccc(C(F)(F)F)cc1N/C=C\c1nnnn1-c1ccccc1 | i | 71.3 | i | i | 65.2 | i
COc1ccccc1CC(=O)Nc1ccccc1O | i | i | i | 3.5 | 62 | i
COc1ccc(Nc2nc(-c3sc(NC(C)=O)nc3C)cs2)cc1 | i | 81 | i | i | 82 | i
CCSc1nnc(NC(=O)C2Cc3ccccc3CN2C(=O)c2ccco2)s1 (stereo unspecified) | nt | 52.7 | nt | i | i | i
CSc1nc(C)c(C(=O)Nc2ccccc2)c(C)c1C#N | i | i | i | i | 73 | i
CC1(C)Oc2ccc(NC(=O)C3COc4ccccc4O3)cc2O1 (stereo unspecified) | i | 76 | i | i | 93 | i
O=C(Nc1nc(-c2cc(Cl)sc2Cl)cs1)c1ccccc1 | i | i | i | i | i | i
